Measurements taken from PubChem BioAssay (NCATS).
Results filed as inconclusive are left out. Active and inactive are the calls of the source. Calls come from the whole dose curve; as a rule, active = well fitted inhibition curve with a large enough effect; inconclusive = small, poorly fitted or top-dose-only effect, or effect the other way; inactive = flat fitted curve, though single readings scatter.

experiment: qHTS for Inhibitors of Plasmodium falciparum (CP250) proliferation (AID 504320); conditions: P. falciparum CP250 in erythrocytes, SYBR Green DNA, 72 h; series mostly up to 6.7 µM
In short: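 Erythrocytes infected with P. falciparum line (0.3% parasitemia, 2.5% hematocrit final) incubated with compounds 72 h at 37 °C, 5% CO2; SYBR Green lysis buffer added, fluorescence read next day. Normalized to 0.29 uM artemisinin and DMSO.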

Potency, inactive:
COC(=O)C1=C(C(=O)OC)[C@@H]2Nc3ccccc3[C@@]23C[C@@H](C(=O)OC)N(S(=O)(=O)c2cccs2)C3=N1
CCOC(=O)CN1C(=O)N[C@@H](CCc2ccccc2)C(C(=O)OC)=C1C
CC(C)(C)OC(=O)NCCCC1=CC2=CC(=O)C(C)(OC(=O)c3cccs3)C(=O)C2=CO1 (configuration not stated)
COC(=O)C1=C(C(=O)OC)[C@@H]2N(Cc3ccccc3)c3ccccc3[C@@]23CCC(=O)N(CC2CCCCC2)C3=N1
COC(=O)[C@H]1[C@@H](C)N(Cc2ccccc2)C(=O)N[C@H]1c1cccc(C(F)(F)F)c1
CC1(OC(=O)C2CCCC2)C(=O)C=C2C=C(c3ccsc3)N(c3ccc(CO)cc3)C=C2C1=O (configuration not stated)
COC(=O)N[C@@H](c1cccc(C)c1)C(C(C)=O)C(=O)OC (some centres not stated)
COC(=O)C1=C(C(=O)OC)[C@@H]2Nc3ccccc3[C@@]23C[C@@H](C(=O)OC)N(C(=O)c2ccc(Br)cc2)C3=N1
CCCCC1=CC2=CC(=O)C(C)(OC(=O)CC)C(=O)C2=CN1c1ccccc1 (configuration not stated)
CCN(CC)CCCN1C=C2C(=O)C(C)(OC(=O)CCC(=O)OC)C(=O)C(Br)=C2C=C1c1ccc(OC)cc1 (configuration not stated)
C=CC1=C2C=C(C3CC3)N(Cc3ccco3)C=C2C(=O)C(C)(OC(=O)c2ccco2)C1=O (configuration not stated)
CC#CCN1c2ccccc2[C@]23C[C@@H](C(=O)OC)N(C(C)=O)C2=NC(C(=O)OC)=C(C(=O)OC)[C@H]13
CCCCC1=CC2=C(c3ccco3)C(=O)C(C)(OC(=O)c3ccc(OC)cc3)C(=O)C2=CN1CCc1c[nH]c2ccccc12 (configuration not stated)
C=CCN1c2ccccc2[C@]23C[C@@H](C(=O)OC)N(C(C)=O)C2=NC(C(=O)OC)=C(C(=O)OC)[C@H]13
CCOC(=O)CN1C(=O)N[C@@H](CCc2ccccc2)[C@@H](C(=O)OC)[C@H]1C
CCN1C(=O)N[C@@H](c2cccc(F)c2)C(C(C)=O)=C1C
COc1cccc([C@@H]2Oc3ccc(Br)cc3C(=O)[C@@H]2OC(=O)Nc2cc(OC)c(OC)c(OC)c2)c1
C=CCN1c2ccccc2[C@]23C[C@@H](C(=O)OC)N(C(=O)COCc4ccccc4)C2=NC(C(=O)OC)=C(C(=O)OC)[C@H]13
COC(=O)CCC(=O)OC1(C)C(=O)C=C2C=C(C3CC3)N(CCN3CCOCC3)C=C2C1=O (configuration not stated)
CCCCC1=CC2=C(c3ccco3)C(=O)C(C)(OC(=O)c3ccc(OC)cc3)C(=O)C2=CN1C1CCCC1 (configuration not stated)
CC[C@@H](C)CN1C(=O)N[C@@H](c2ccccc2)C(C(C)=O)=C1C
CCN1C(=O)N[C@@H](c2cccs2)C(C(C)=O)=C1C
COC(=O)[C@@]1(C=C2c3ccc(F)cc3[C@@H](OC)[C@@H]2C)[C@@H]2CC=C[C@@H]21
COC(=O)C1=C(C(=O)OC)[C@@H]2N(C)c3ccccc3[C@@]23C[C@@H](CO)N(C(=O)c2cc(C)oc2C)C3=N1
COC/C=C/C1=CC2=CC(=O)C(C)(OC(=O)c3cnc4ccccc4n3)C(=O)C2=CN1CCOC (configuration not stated)
COC(=O)C1=C(C)N(Cc2ccco2)C(=O)N[C@@H]1c1ccco1
CC(C)(C)N1C(=O)[C@@H]2[C@H]3[C@H](O)[C@H](O)CC(=NOCc4ccccc4)[C@H]3CC[C@H]2C1=O
COC(=O)CCCC1=CC2=C(c3ccccc3)C(=O)C(C)(OC(=O)C3CCCC3)C(=O)C2=CN1Cc1ccccc1 (configuration not stated)
COC(=O)C1=C(C(=O)OC)[C@@H]2N(C)c3ccc(OC)cc3[C@@]23C[C@@H](C(=O)OC)N(C(C)=O)C3=N1
CCCCC1=CC2=CC(=O)C(C)(OC(=O)CC)C(=O)C2=CN1CCCN(CC)CC (configuration not stated)
C=CCOC(=O)N[C@H](C(C(=O)OC)=C(C)NCc1ccccc1)c1ccc(C)cc1
CCN1C(=O)N[C@@H](c2cccc(C(F)(F)F)c2)C(C(=O)OC)=C1C
COC(=O)CCCC1=CC2=CC(=O)C(C)(OC(=O)c3cccs3)C(=O)C2=CN1Cc1ccccc1 (configuration not stated)
COC/C=C/C1=CC2=CC(=O)C(C)(OC(=O)c3cnc4ccccc4n3)C(=O)C2=CN1C1CCCC1 (configuration not stated)
COC(=O)CCCC1=CC2=CC(=O)C(C)(OC(=O)CCc3ccccc3)C(=O)C2=CO1 (configuration not stated)
CCN1C(=O)N[C@@H](c2cccs2)C(C(=O)OC)=C1C
CCCCC1=CC2=CC(=O)C(C)(OC(=O)CC)C(=O)C2=CN1Cc1ccccc1 (configuration not stated)
